Assay outcomes: PubChem BioAssay, ICCB-Longwood Screening Facility, Harvard Medical School
Only a selection was taken, and hits are over-represented in it overall.
Vaccinia pol inh: inhibitors of vaccinia virus processive DNA synthesis (E9 polymerase). normalized absorbance, % (no concentration beside the values). in vitro processive DNA synthesis, absorbance read-out; active compounds read low. 46,000 tested, 0.94% active; in the data active = normalized absorbance mostly below about 85%, no sharp cut-off; inactive = mostly above about 86%
The depositor's hits bear a star; ! = a repeat was not active.

SMILES | Vaccinia pol inh
CCN(CC)Cc1c(C)c(C)c(C)c(C)c1C | 97
COc1cc(/C=C2\SC(=S)N(C(C(=O)O)C(C)C)C2=O)cc(OC)c1O (stereo not given) | 100
N[C@@H](CC1CCCCC1)C(=O)O | 99
C=CCOc1ccccc1CNc1ncn[nH]1 | 84
CC(C)Nc1cc(Br)c2noc3c2c1C(=O)c1ccccc1-3 | 100
CCC1CCCCN1C(=O)C1=CC(c2ccc(OC)cc2)=NS(=O)(=O)N1C (stereo not given) | 87
CC1CC(C)CN(CC(O)Cn2c3ccccc3c3ccccc32)C1 (stereo not given) | 92
CCOc1ccc2c(c1)SC1=NC(C(F)(F)F)(C(F)(F)F)NC(=O)N12 | 108
N#CCC(O)CNc1ncc(C(F)(F)F)cc1Cl (stereo not given) | 96
O=C(CSC(=S)N1CCCCC1)N1c2ccccc2CCc2ccccc21 | 92
N=C(N)SCc1ccccc1 | 96
O=C(O)c1ccc(-n2cnc3ccccc3c2=O)cc1 | 105
Cc1cc(C)cc(NC(=O)CCCC(=O)Nc2cc(C)cc(C)c2)c1 | 100
CC(C)C1C(=O)OC2c3ccccc3C(=O)N21 (stereo not given) | 85
CN[C@@H]1CC2(C)OC([C@@H]1OC)n1c3ccccc3c3c4c(c5c6ccccc6n2c5c31)C(=O)NC4 (stereo not given in full) | 56*
CC1CCCCN1C(=O)CSc1ccc2ccccc2c1 (stereo not given) | 73*
CCOC(=O)COc1ccc(Br)cc1C#N | 91
COc1ccc2c(c1OC)C(=O)OC2[C@H]1c2c(cc3c(c2OC)OCO3)CCN1C (stereo not given in full) | 97
CCn1c2ccccc2c2nc3ccccc3nc21 | 90*
CC(C)CCNS(=O)(=O)c1ccc(Cl)c(Cl)c1 | 100
COc1ccc(Nc2cc(C(=O)NCCc3ccccc3)c3ccccc3n2)cc1 | 99
COc1ccccc1COc1ccc2c3c(c(=O)oc2c1C)CCCCC3 | 99
Cc1cc2ccccc2c(N=Cc2cc(Br)cc(Br)c2O)c1C#N | 81
CN(C)CC(O)Cn1c2ccc(Br)cc2c2cc(Br)ccc21 (stereo not given) | 27*
Cc1ccc(Nc2cc(C(=O)NCCC(C)C)c3ccccc3n2)cc1C | 71*
SMILES | Vaccinia pol inh
COc1ccccc1N1CCN(C(=O)CC(C)c2ccccc2)CC1 (stereo not given) | 101
c1ccc(-c2cn3c4ccccc4n(CCN4CCCCC4)c3n2)cc1 | 59*
O=C(NCc1ccccc1)c1cc2c(s1)-c1ccccc1SC2 | 103
COC(CN(C)C(=O)c1cc2c(C)nc3ccccc3c2o1)OC | 96
CC1=C2C(=NCCN1)C(=O)N(c1ccccc1)C2c1cccnc1 (stereo not given) | 109
O=C(Nc1ccccc1N1CCCCC1)c1sc2ccccc2c1Cl | 101
O=C(O)c1oc2ccccc2c1CSc1ccccn1 | 90
O=C(CSC1=NCCc2ccccc21)c1ccc(-c2ccccc2)cc1 | 69*
O=C(O)c1ccccc1Nc1cccc(C(F)(F)F)c1 | 85*!
O=C1NC(=O)C(=Cc2cccc3ccccc23)C(=O)N1 | 88
OC(CNCc1ccccc1)Cn1c2ccc(Cl)cc2c2cc(Cl)ccc21 (stereo not given) | 100
CSc1ncc(Cl)c(C(=O)Nc2nnc(SCc3ccc(F)cc3)s2)n1 | 68*
O=C(O)CN1C(=O)/C(=C/c2ccccc2)SC1=S | 90
COC(=O)c1ccc(NN)cc1 | 81*
CCN(CC)CCNc1nc(C)cc(C)n1 | 102
O=C(O)c1ccccc1NCCO | 90
O=C1CCC(=O)N1Nc1nc2ccccc2c2nc(-c3ccccc3)nn12 | 98
O=C(O)c1oc2ccc(Br)cc2c1-n1cccc1 | 67*
CN(C)c1nnnn1-c1ccccc1 | 101
CN(C(=O)COc1ccc(C#N)cc1)C1CCCCC1 | 108
Cc1ccc(SCc2cn3ccsc3n2)cc1 | 101
O=C(NCCCN1CCCCC1)c1ccc2nc(N3CCCCC3)sc2c1 | 97
O=C(c1cnc2ccccc2n1)N1CCN(c2cccc(Cl)c2)CC1 | 93
COc1ccc2cc3cc(C(=O)NCc4ccco4)oc3nc2c1 | 87
O=C(O)c1ccc2c(c1)N(Cc1ccc(Cl)cc1)CCS2 | 72*
SMILES | Vaccinia pol inh
COc1ccc(C(=O)Cn2ccnc2C(=O)N2CCN(c3ccccn3)CC2)cc1 | 103
Clc1ccc2oc(-c3ccccc3)cc(=NCc3ccco3)c2c1 | 90
Nc1ccc2nc(CCC(=O)O)[nH]c2c1 | 101
Cc1ccc2c(c1)c1cccc3c1n2CCN3CCC(N)=O | 63*
COc1ccc2nc(N=C(N)N)nc(C)c2c1 | 36*
O=C(Nc1ncn[nH]1)c1ccccc1O | 94
Clc1cccc(-n2nnc(-c3ccccc3)n2)c1 | 90
Cn1c(C(=O)NC2CC2)cc2c(=O)n(C)c3ccccc3c21 | 77
COc1ccc(O)c(C2SCC(=O)N2Cc2ccccc2)c1 (stereo not given) | 104
COc1ccc(C(=O)CSc2nnc(-c3ccco3)c(-c3ccco3)n2)cc1 | 68*
C[n+]1ccc(CCc2cc[n+](C)cc2)cc1 | 96
CCN1CCN(CCCNC(=O)c2cc3cc4ccc(Cl)cc4nc3o2)CC1 | 94
CC(=O)Oc1c(Sc2ccccc2)c(C)nn1-c1ccccc1 | 77*
Nc1oc(-c2ccccc2F)cc1C(=O)c1ccccc1 | 95
COCCN(C(=S)Nc1cccc(Cl)c1C)C(C)c1ccccn1 (stereo not given) | 88
CCc1ccc(C2C(C(=O)Nc3ccccc3C)=C(C)NC3=C2C(=O)CCC3)cc1 (stereo not given) | 101
Cc1ccc(CNC(=O)c2oc3ccccc3c2-n2cccc2)cc1 | 108
Cc1ccc(OCC(=O)NC(Cc2c[nH]c3ccccc23)C(=O)O)cc1 (stereo not given) | 94
N#Cc1c(-n2cccc2)sc2c1CCN(c1cccc(F)n1)C2 | 80
O=C(O)/C=C\C(=O)N1CCN(c2nc(-c3ccccc3)ns2)CC1 | 95
Brc1ccc(NCc2c[nH]c3ccccc23)cc1 | 97
CCc1ccc2c(c1)c1n[nH]c(=S)nc1n2C | 100
Cc1ccc2[nH]c(-c3ccccc3)c(CN3CCCC3)c(=O)c2c1 | 100
CCOC(=O)c1[nH]c(CBr)c(C(=O)OCC)c1C | 107
COc1ccc2cc1Oc1ccc(cc1)C[C@H]1c3cc(c(OC)cc3CCN1C)Oc1c(OC)c(OC)cc3c1[C@H](C2)N(C)CC3 | 84*
SMILES | Vaccinia pol inh
O=C1c2ccccc2C(O)(Cc2ccccc2)N1CCCO (stereo not given) | 96
Fc1ccc(Oc2ncnc3sccc23)c(Cl)c1 | 104
N#Cc1ccc(C#CCOC(=O)c2ccccc2)cc1 | 104
COC(=O)c1ccc(Nc2cc(C)nc3ccccc23)cc1 | 99
CCOc1ccc(Br)cc1S(=O)(=O)Nc1ccc(F)cc1 | 99
CCCCC(CC)CN=C(N)NC(N)=NCCCCCCN=C(N)NC(N)=NCC(CC)CCCC (stereo not given) | 27*
CN(Cc1ccccc1)C(=O)CNc1ccc(Br)cc1 | 102
CC(=O)Nc1ccc(I)cn1 | 94
CCN(CC)CCOc1ccc(/C(C)=N\O)cc1 | 100
O=c1c2cccnc2nc(SCc2ccc(Cl)cc2)n1Cc1ccccc1 | 102
O=C1N=c2ccccc2=C/C1=C/c1sc(=S)n(Cc2ccccc2)c1O | 102
O=C(O)CC(c1ccsc1)n1cccc1 (stereo not given) | 102
CCOC(=O)c1cc(-c2ccc(Cl)cc2)oc1C(F)(F)F | 98
c1cc[n+](C[n+]2ccccc2)cc1 | 103
CC1CC(C)CN(Cc2cc(Cl)c(O)c(Cl)c2)C1 (stereo not given) | 114
CCOc1ccc2nc(Nc3nc(O)cc(=O)[nH]3)nc(C)c2c1 | 100
CC(CBr)(NS(=O)(=O)c1ccccc1)c1ccccc1 (stereo not given) | 65*
COc1ncnc2sc(-c3ccccc3)cc12 | 103
COc1ccc(C(=O)Nc2ccn(-c3ccccc3)n2)c(OC)c1 | 102
Cc1ccccc1Nc1nc(Nc2ccccc2C)nc(Sc2nccn2C)n1 | 100
Cc1cccc(N2C(=O)CC(Sc3ncccc3C(=O)O)C2=O)c1 (stereo not given) | 103
CCC(=O)Nc1nnc(SC)s1 | 101
